Experiment [1] can be described thus: qHTS assay to identify small molecule agonists of the vitamin D receptor (VDR) signaling pathway - cell viability counter screen (AID 743224). Also: nearly all actives have a fitted effect of over 50% in size. The note with it: VDR-bla HEK293T viability, CellTiter-Glo luminescence, 16 h; series mostly up to 62.6 µM. Summed up: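 Cells: VDR-bla, 2,000/well, settled 4 h. Treatment: compounds in DMSO, 16 h, 37C/5% CO2. Readout: CellTiter-Glo luminescence after 30 min RT.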
In general terms: Quantitative high-throughput screening tests each substance at several concentrations.

Experiment [2] in a line: qHTS assay to identify small molecule antagonists of the vitamin D receptor (VDR) signaling pathway - cell viability counter screen (AID 743225). Also: nearly all actives have a fitted effect of over 50% in size. The note with it: VDR-bla HEK293T viability, CellTiter-Glo luminescence, 16 h; series mostly up to 61 µM. The method, boiled down: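 Parallel cytotoxicity test: VDR-UAS-bla HEK 293T, 3 nM (final) 1-alpha,25-dihydroxyvitamin D3 with test compound, 16 h, 37C. Endpoint is CellTiter-Glo luminescence in the same wells.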

A short description of experiment [3]: qHTS assay to identify small molecule agonists of the NFkB signaling pathway (AID 1159509; active = well fitted curve in the direction sought with a large enough effect in the signal ratio in the repeat runs, not every such curve was filed as active; the % refers to the signal ratio). The following applies: NFkB-bla ME-180 cells, beta-lactamase FRET ratio, 5 h; series mostly up to 61 µM. The method, boiled down: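 Pathway activation was measured in ME-180 cells stably expressing beta-lactamase under NF-kB response element control. Substrate cleavage was read as the 460/530 nm emission shift after 5 hr compound incubation.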

The nature of experiment [4]: qHTS assay to identify small molecule agonists of the NFkB signaling pathway - cell viability counter screen (AID 1159515; calls by dose curve; also: nearly all actives have a fitted effect of over 55% in size). The note with it: NFkB-bla ME-180 viability, CellTiter-Glo luminescence, 5 h; series mostly up to 61 µM. Summed up:
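Cells are seeded (2,000 NFkB-bla ME-180 per well), rested overnight, and dosed with DMSO-dissolved compounds for 5 hr at 37 C. Viability is then read by CellTiter-Glo luminescence after 30 min at room temperature.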

The nature of experiment [5]: qHTS assay to identify small molecule agonists of the endoplasmic reticulum stress response signaling pathway (AID 1159516; active = well fitted activation curve with a large enough effect in the signal ratio in the repeat runs, not every such curve was filed as active; the % refers to the signal ratio). The following applies: ESRE-bla HeLa, ER stress beta-lactamase reporter, 5 h; series mostly up to 61 µM. Summed up:
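Cells are seeded at 1,500 per well and incubated overnight. Compounds in DMSO are added for 5 hr at 37 C, then beta-lactamase FRET substrate for 2 hr at room temperature, and fluorescence at 460 and 530 nm is measured.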

Experiment [6] is described as follows: qHTS assay to identify small molecule agonists of the endoplasmic reticulum stress response signaling pathway - cell viability counter screen (AID 1159517; calls by dose curve; also: nearly all actives have a fitted effect of over 50% in size; also: potency is read from the fitted curve at half-maximal effect). The following applies: ESRE-bla HeLa viability, CellTiter-Glo luminescence, 5 h; series mostly up to 61 µM. The method, boiled down:
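In parallel with the ESRE reporter read, cytotoxicity was scored by CellTiter-Glo luminescence (30 min, room temperature) on HeLa ESRE-bla cells dosed for 5 hr.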

Experiment [7] can be described thus: qHTS assay to identify small molecule antagonists of the retinoid-related orphan receptor gamma (ROR-gamma) signaling pathway - cell viability counter screen (AID 1159520). Also: nearly all actives have a fitted effect of over 50% in size. The following applies: Tet-on RORgamma CHO cells viability, ATP luminescence, 16 h; series mostly up to 92.4 µM. The method, boiled down: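 Tet-on ROR gamma CHO cells were given compounds for 2 hr, then doxycycline hyclate at 1 uM final, and incubated 16 hr at 37 C. Viability was measured as ATP content by CellTiter-Glo luminescence.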

For experiment [8], the target named is Nuclear receptor ROR-gamma (Homo sapiens) (UniProt P51449). The experiment is described as follows: qHTS assay to identify small molecule antagonists of the retinoid-related orphan receptor gamma (ROR-gamma) signaling pathway (AID 1159521). The note with it: Tet-on RORgamma CHO cells, RORE-luciferase, 16 h; series mostly up to 92.4 µM. Summed up:
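Decreased RORE-driven luciferase luminescence indicates antagonism. Tet-on RORγ CHO cells received compound, then 1 uM final doxycycline 2 h later; signal read after 16 h incubation.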

Experiment [9] in a line: qHTS assay to identify small molecule agonists of the AP-1 signaling pathway - cell viability counter screen (AID 1159525; calls by dose curve; also: nearly all actives have a fitted effect of over 55% in size). The note with it: ME-180 AP-1-bla cells viability, ATP luminescence, 5 h; series mostly up to 76.8 µM. Summed up: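 Same-well cytotoxicity counter screen of the Tox21 10K library in ME-180 cells. The readout is ATP-dependent luminescence after 5 h compound treatment. Data are normalised to DMSO and tetra n-octyl ammonium bromide controls.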

A short description of experiment [10]: qHTS assay to identify small molecule agonists of the AP-1 signaling pathway (AID 1159526; calls by dose curve; also: potency is read from the fitted curve at half-maximal effect). The following applies: ME-180 (cervical carcinoma) AP-1-bla reporter, beta-lactamase FRET ratio, 5 h; series mostly up to 76.8 µM.
Experiment [11] has as its target Retinoic acid receptor RXR-alpha (Homo sapiens) (UniProt P19793). The experiment is described as follows: qHTS assay to identify small molecule agonists of the RXR signaling pathway (AID 1159527; calls by dose curve; also: nearly all actives have a fitted effect of over 35% in size; also: potency is read from the fitted curve at half-maximal effect). The following applies: HEK293T RXRa-UAS-bla, beta-lactamase ratio, 16 h; series mostly up to 76.8 µM. Summed up: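 16 hr incubation of compound-treated RXR-alpha-UAS-bla HEK 293T cells (2% charcoal-stripped FBS, 37 C) preceded a 2 hr room-temperature LiveBLAzer FRET substrate step and blue/green fluorescence measurement.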

A short description of experiment [12]: qHTS assay to identify small molecule agonists of the RXR signaling pathway - cell viability counter screen (AID 1159529). Also: nearly all actives have a fitted effect of over 50% in size. The following applies: RXR-alpha-bla HEK293T viability, CellTiter-Glo, 16 h; series mostly up to 76.8 µM. Summed up: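 In this parallel viability measure, GeneBLAzer RXR-alpha HEK 293T cells (2% charcoal-stripped FBS) were given a 5 hr preincubation, treated with compounds 16 hr at 37 C, and read by CellTiter-Glo luminescence.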

Experiment [13] in a line: qHTS assay to identify small molecule antagonists of the retinoid acid receptor (RAR) signaling pathway - cell viability counter screen (AID 1159551). Also: nearly all actives have a fitted effect of over 35% in size. The following applies: C3RL4 cells viability, ATP luminescence (CellTiter-Glo), 6 h; series mostly up to 92.4 µM. Summed up: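 Cells (C3RL4) are plated, incubated overnight, dosed with compound in DMSO, then given retinol at 1 uM final. After 6 h at 37 C, CellTiter-Glo is added and luminescence read following 30 min at room temperature.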

A short description of experiment [14]: qHTS assay to identify small molecule antagonists of the retinoic acid receptor (RAR) signaling pathway (AID 1159552; also: nearly all actives have a fitted effect of over 50% in size). The note with it: C3RL4 RARE luciferase reporter, retinol-stimulated, 6 h; series mostly up to 92.4 µM. Summed up:
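C3RL4 RARE-luc cells, overnight plating; retinol 1 uM final added right after compound; 6 hr 37 C; luciferase read at 30 min RT.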

Experiment [15] can be described thus: qHTS assay to identify small molecule agonists of the retinoic acid receptor (RAR) signaling pathway (AID 1159553). The following applies: C3RL4 RARE luciferase reporter, agonist, 6 h; series mostly up to 73.3 µM. The method, boiled down:
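Seed C3RL4 reporter cells at 1,000 per well and incubate overnight at 37 C. Add compounds in DMSO, incubate 6 hr. Add luciferase reagent, wait 30 min at room temperature, read luminescence.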

Experiment [16] is described as follows: qHTS assay to identify small molecule antagonists of the estrogen related receptor (ERR) signaling pathway - cell viability counter screen (AID 1224818). The following applies: ERR reporter cell line viability counter screen; series mostly up to 46.1 µM. The method, boiled down:
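ERR cells, 2,000/well; 6 h settle at 37 C/5% CO2; compound pin transfer (DMSO); 17.5 h at 37 C; CellTiter-Fluor, 30 min, fluorescence read.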

Experiment [17] can be described thus: qHTS assay to identify small molecule antagonists of the estrogen related receptor (ERR) signaling pathway (AID 1224819). The note with it: ERR reporter cell line, luciferase inhibition; series mostly up to 46.1 µM. Summed up: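 qHTS in ERR cells, 2,000/well, 1536 format. Cpd (DMSO) added after 6 h settle, 18 h 37 C. One-Glo luminescence, 30 min RT.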
Experiment [18] in a line: qHTS assay to identify small molecule agonists of the estrogen related receptor (ERR) signaling pathway (AID 1224820). The following applies: ERR reporter cell line, luciferase agonist mode; series mostly up to 46.1 µM. The method, boiled down:
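An ERR cell line provided by NTP was seeded at 2,000 cells per well and allowed to settle for 6 h before compounds in DMSO were added. After 18 h at 37 C, luciferase activity was measured by One-Glo luminescence.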

For experiment [19], the system named is estrogen-related receptor alpha (ERRalpha) with PGC-1alpha coactivator, human. In words: qHTS assay to identify small molecule antagonists of the estrogen related receptor signaling pathway with the pleiotropic PPARgamma coactivator (PGC) (AID 1224821; calls by dose curve). The note with it: ERR/PGC reporter cell line, luciferase, antagonist mode; series mostly up to 46.1 µM. The method, boiled down: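 A PGC/ERR cell line supplied by NTP is seeded, allowed 6 h at 37 C, and treated with test compounds in DMSO for 18 h. Signal is then measured as luciferase luminescence using One-Glo.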

The nature of experiment [20]: qHTS assay to identify small molecule antagonists of the estrogen related receptor signaling pathway with the pleiotropic PPARgamma coactivator (PGC) cell viability counter screen (AID 1224822;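 also: viability read after 17.5 h compound exposure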). The following applies: ERR/PGC reporter cell line viability counter screen; series mostly up to 46.1 µM. The method, boiled down:
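Multiplexed viability counter screen run in PGC/ERR cells treated with compounds for 17.5 h at 37 C; live-cell protease signal measured by CellTiter-Fluor fluorescence.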

Molecules are shown by their SMILES. “And” between values parts separate entries of the source, which are not always exact repeats. Equal entries are not always repeated. Results filed as inconclusive are left out. Some structures have more than one record in an assay (separate samples or runs), and their calls can disagree. The source made the active and inactive calls. Unless noted, calls follow the shape of the dose curve; as a rule, active = well fitted curve in the direction sought with a large enough effect in the repeat runs; inconclusive = weak or mixed curves; inactive = no such curve, though single readings can be large; an effect the other way counts as inactive or inconclusive.

Retinoic acid receptor RXR-alpha (Homo sapiens), sequence (P19793 whole entry, looked up): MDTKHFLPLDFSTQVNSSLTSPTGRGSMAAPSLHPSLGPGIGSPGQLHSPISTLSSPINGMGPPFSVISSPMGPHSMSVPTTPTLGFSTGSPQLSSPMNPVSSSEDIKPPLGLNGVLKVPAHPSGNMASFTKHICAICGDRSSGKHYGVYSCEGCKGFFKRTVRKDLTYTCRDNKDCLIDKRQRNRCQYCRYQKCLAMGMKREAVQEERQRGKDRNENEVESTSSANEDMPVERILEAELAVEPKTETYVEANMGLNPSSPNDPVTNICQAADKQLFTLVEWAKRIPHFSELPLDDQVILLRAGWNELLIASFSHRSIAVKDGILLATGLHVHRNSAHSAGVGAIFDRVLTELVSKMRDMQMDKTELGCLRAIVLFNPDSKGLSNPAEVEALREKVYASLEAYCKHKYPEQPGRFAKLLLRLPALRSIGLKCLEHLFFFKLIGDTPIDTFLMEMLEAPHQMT

Take `O=C(O)CCCCC1CCSS1` (stereo unspecified): the Potency entry in experiment [1], in [6], in experiment [8], in [11] and in experiment [12] was “inactive” in each case. In addition, the compound was classed as inactive in [2], in [3], in [4], in [5], in experiment [7] and in experiment [9]. Moreover, in experiment [13], the call was inactive. Moreover, the Potency in experiment [10] is 27.5 µM (active) and inactive.

Consider `CC(O)COc1ccccc1` (stereo unspecified), for which the Potency entry in experiment [1], in experiment [6], in [8], in experiment [10], in experiment [11] and in experiment [12] was “inactive” throughout. The Potency entry in experiment [14] and in experiment [15] was “inactive” in each case. The outcome in [2], in experiment [3], in experiment [4], in [5], in [7] and in experiment [9] was inactive.

Regarding `CCOC(=O)C(C)(C)Oc1ccc(Cl)cc1`, the Potency result in experiment [1], in experiment [6], in experiment [8], in experiment [10], in experiment [11] and in experiment [12] was “inactive” in each case. Further, the Potency entry in [17] was “inactive”. In addition, the call in [2], in experiment [3], in [4], in experiment [5], in experiment [7] and in experiment [9] was inactive. For the same compound, the result in [13], in experiment [16], in experiment [18], in experiment [19] and in experiment [20] was inactive.

As to `O=C(O)Cc1cccc2ccccc12`, the Potency entry in [1], in experiment [6], in experiment [8], in experiment [10], in experiment [11] and in [12] was “inactive” in each case. Moreover, the compound was classed as inactive in [2], in [3], in [4], in experiment [5], in experiment [7] and in experiment [9]. The compound was classed as inactive in experiment [13], in experiment [16] and in experiment [20].

Turning to `OC[C@@H](O)[C@@H](O)[C@H](O)[C@H](O)CO`, the Potency result in experiment [1], in experiment [6], in experiment [8], in experiment [10], in experiment [11] and in [12] was “inactive” in each case. Moreover, the Potency entry in experiment [14] and in experiment [15] was “inactive” in each case. Besides, the result in experiment [2], in experiment [3], in experiment [4], in [5], in experiment [7] and in experiment [9] was inactive.

As to `COc1ccccc1O`, the Potency result in experiment [1], in experiment [6], in [8], in [10], in experiment [11] and in [12] was “inactive” each time. Also, the compound was classed as inactive in experiment [2], in experiment [3], in experiment [4], in [5], in [7] and in [9]. The outcome in experiment [13], in experiment [16] and in experiment [20] was inactive.

Consider `NC(=O)N/N=C/c1ccc([N+](=O)[O-])o1`, for which the Potency entry in experiment [1], in experiment [8], in experiment [10], in experiment [12] and in experiment [17] was “inactive” in each case. For the same compound, the compound was classed as inactive in experiment [2], in [3], in experiment [4], in [5], in [7] and in experiment [9]. Further, the call in [13], in experiment [18], in experiment [19] and in experiment [20] was inactive. Besides, the Potency entry in experiment [6] is “inactive and 49 µM (active)”; in experiment [11], “inactive and 13.8 µM (active)”.
